In PubChem BioAssay (Tox21):
Where “and” joins values, the source holds several entries; their conditions need not be identical. Identical values can stand only once. Records with an inconclusive call do not appear. Where a call stands in place of a potency, no number is given. Some structures have more than one record in an assay (separate samples or runs), and their calls can disagree. Calls of active or inactive are those of the source. Unless noted, calls come from the whole dose curve; as a rule, active = well fitted curve in the direction sought with a large enough effect in the repeat runs; inconclusive = weak or mixed curves; inactive = no such curve, though single readings can be large; an effect the other way counts as inactive or inconclusive.

What was measured:
[1] = qHTS assay to identify small molecule agonists of the vitamin D receptor (VDR) signaling pathway - cell viability counter screen (AID 743224); note: nearly all actives have a fitted effect of over 50% in size; note: potency is the fitted concentration of half-maximal effect
Outline: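 Cells: VDR-bla, 2,000/well, settled 4 h. Treatment: compounds in DMSO, 16 h, 37C/5% CO2. Readout: CellTiter-Glo luminescence after 30 min RT.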

[2] = qHTS assay to identify small molecule antagonists of the vitamin D receptor (VDR) signaling pathway - cell viability counter screen (AID 743225); note: nearly all actives have a fitted effect of over 50% in size; note: potency is the fitted concentration of half-maximal effect
Outline: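 Parallel cytotoxicity test: VDR-UAS-bla HEK 293T, 3 nM (final) 1-alpha,25-dihydroxyvitamin D3 with test compound, 16 h, 37C. Endpoint is CellTiter-Glo luminescence in the same wells.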

[3] = qHTS assay to identify small molecule agonists of the NFkB signaling pathway (AID 1159509; active = well fitted curve in the direction sought with a large enough effect in the signal ratio in the repeat runs, not every such curve was filed as active; the % refers to the signal ratio; note: series mostly up to about 61 µM)
Outline: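 Pathway activation was measured in ME-180 cells stably expressing beta-lactamase under NF-kB response element control. Substrate cleavage was read as the 460/530 nm emission shift after 5 hr compound incubation.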

[4] = qHTS assay to identify small molecule agonists of the NFkB signaling pathway - cell viability counter screen (AID 1159515; calls by dose curve; note: series mostly up to about 61 µM; nearly all actives have a fitted effect of over 55% in size)
Outline: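 Cells are seeded (2,000 NFkB-bla ME-180 per well), rested overnight, and dosed with DMSO-dissolved compounds for 5 hr at 37 C. Viability is then read by CellTiter-Glo luminescence after 30 min at room temperature.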

[5] = qHTS assay to identify small molecule agonists of the endoplasmic reticulum stress response signaling pathway (AID 1159516; active = well fitted activation curve with a large enough effect in the signal ratio in the repeat runs, not every such curve was filed as active; the % refers to the signal ratio)
Outline: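 Cells are seeded at 1,500 per well and incubated overnight. Compounds in DMSO are added for 5 hr at 37 C, then beta-lactamase FRET substrate for 2 hr at room temperature, and fluorescence at 460 and 530 nm is measured.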

[6] = qHTS assay to identify small molecule agonists of the endoplasmic reticulum stress response signaling pathway - cell viability counter screen (AID 1159517; calls by dose curve;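 note: HeLa cells carrying an ER stress response element beta-lactamase reporter; series mostly up to about 61 µM; nearly all actives have a fitted effect of over 50% in size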)
Outline: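 ESRE-bla HeLa cells (1,500/well) were plated overnight at 37 C and exposed to compounds for 5 hr. After the 2 hr beta-lactamase substrate read, CellTiter-Glo went into the same wells, and luminescence was read after 30 min at room temperature.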

[7] = qHTS assay to identify small molecule antagonists of the retinoid-related orphan receptor gamma (ROR-gamma) signaling pathway - cell viability counter screen (AID 1159520); note: nearly all actives have a fitted effect of over 50% in size; note: potency is the fitted concentration of half-maximal effect
Outline: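 Cytotoxicity was read from cellular ATP (CellTiter-Glo luminescence) after 16 hr at 37 C with 1 uM doxycycline induction. The inducer was added 2 hr after compound transfer to Tet-on ROR gamma CHO cells.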

[8] = qHTS assay to identify small molecule agonists of the AP-1 signaling pathway - cell viability counter screen (AID 1159525; calls by dose curve; note: nearly all actives have a fitted effect of over 55% in size; note: potency is the fitted concentration of half-maximal effect)
Outline: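 Intracellular ATP by Cell Titer Glo luminescence (30 min, RT) in the same ME-180 AP-1-bla wells after the 5 h compound exposure at 37 °C. Normalised to tetra n-octyl ammonium bromide and DMSO controls.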

[9] = qHTS assay to identify small molecule agonists of the AP-1 signaling pathway (AID 1159526; calls by dose curve)
[10] = target: Nuclear receptor ROR-gamma (Homo sapiens) (UniProt P51449); experiment: qHTS assay to identify small molecule antagonists of the retinoid-related orphan receptor gamma (ROR-gamma) signaling pathway (AID 1159521; note: nearly all actives have a fitted effect of over 50% in size; note: potency is the fitted concentration of half-maximal effect)
Outline: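 Decreased RORE-driven luciferase luminescence indicates antagonism. Tet-on RORγ CHO cells received compound, then 1 uM final doxycycline 2 h later; signal read after 16 h incubation.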

For CC(=O)O[C@]1(C(C)=O)CC[C@H]2[C@@H]3C=C(Cl)C4=CC(=O)[C@@H]5C[C@@H]5[C@]4(C)[C@H]3CC[C@@]21C, the Potency [1] was 48.9 µM (active) and inactive, the Potency [2] was “inactive” and the outcome [3] was “inactive”. The Potency [4] was “inactive”, the Potency [5] was “inactive” and the Potency [6] was “inactive”. For the same compound, the Potency [7] was “inactive”, the Potency [8] was “inactive” and the outcome [9] was “inactive”.

For Oc1ccc(O)cc1, the Potency [1] was “inactive”, the outcome [3] was “inactive” and the Potency [6] was “inactive”. For the same compound, the Potency [10] was 21.6 µM (active) and 38.6 µM (active) and 23.7 µM (active), the Potency [8] was “inactive” and the outcome [9] was “inactive”.

With CN(C)CCC=C1c2ccccc2CCc2ccccc21 the Potency [1] was 49 µM (active) and 21.9 µM (active), the Potency [2] was 21.9 µM (active) and 49 µM (active) and inactive and the outcome [3] was “inactive”. The Potency [4] was “inactive”, the Potency [5] was “inactive” and the Potency [6] was “inactive”. The Potency [7] was “inactive”, the Potency [10] was 30.6 µM (active) and inactive and the Potency [8] was “inactive”.

For CNCCCC12CCC(c3ccccc31)c1ccccc12, the Potency [1] was 21.9 µM (active) and inactive, the Potency [2] was 15.5 µM (active) and the outcome [3] was “inactive”. The Potency [4] was “inactive”, the Potency [5] was “inactive” and the Potency [7] was 61.1 µM (active) and inactive. For the same compound, the Potency [10] was 34.4 µM (active) and inactive and the Potency [8] was “inactive”.

With c1ccc2c(c1)Oc1ccccc1S2 the Potency [1] was “inactive”, the Potency [2] was “inactive” and the outcome [3] was “inactive”. The Potency [4] was “inactive”, the Potency [5] was “inactive” and the Potency [6] was “inactive”. For the same compound, the Potency [7] was “inactive”, the Potency [10] was “inactive” and the Potency [8] was “inactive”.

In the case of Cc1ccc(C(=O)c2cc(O)c(O)c([N+](=O)[O-])c2)cc1, the Potency [2] was “inactive”, the outcome [3] was “inactive” and the Potency [4] was “inactive”. The Potency [5] was “inactive”, the Potency [6] was “inactive” and the Potency [7] was “inactive”. For the same compound, the Potency [10] was 27.3 µM (active) and 26.6 µM (active), the Potency [8] was “inactive” and the outcome [9] was “inactive”.

For COc1cccc2c1C(=O)c1c(O)c3c(c(O)c1C2=O)C[C@@](O)(C(=O)CO)C[C@@H]3O[C@H]1C[C@H](N)[C@H](O)[C@H](C)O1, the Potency [1] was “inactive”, the Potency [2] was “inactive” and the outcome [3] was “inactive”. The Potency [4] was “inactive”, the Potency [6] was “inactive” and the Potency [7] was “inactive and 26.6 µM (active)”. For the same compound, the Potency [10] was “inactive”, the Potency [8] was “inactive” and the outcome [9] was “inactive”.

With CN(C)CCN(Cc1cccs1)c1ccccn1 the Potency [1] was “inactive”, the outcome [3] was “inactive” and the Potency [4] was “inactive”. For the same compound, the Potency [5] was “inactive”, the Potency [6] was “inactive” and the Potency [7] was “inactive”. The Potency [8] was “inactive”.

With O=C(Nc1ccc([N+](=O)[O-])cc1Cl)c1cc(Cl)ccc1O the Potency [1] was 549 nM (active) and 651 nM (active), the outcome [3] was “inactive” and the Potency [4] was “inactive”. The Potency [7] was 1.54 µM (active) and 920 nM (active), the Potency [10] was “inactive” and the viability change, negative = cytotoxic [8] was 2.04% [at 15.8 µM] (inactive). The activation [9] was 4.2% [at 15.8 µM] (inactive).

For c1ccc2sc(SSN3CCOCC3)nc2c1, the Potency [1] was 19.5 µM (active) and 49 µM (active), the Potency [2] was “inactive” and the outcome [3] was “inactive”. For the same compound, the Potency [4] was “inactive”, the Potency [6] was “inactive” and the Potency [7] was 27.3 µM (active). For the same compound, the Potency [10] was 19.3 µM (active) and 54.5 µM (active) and the Potency [8] was “inactive”.

For CCC(C)(O)CCCC(C)C (configuration not stated), the Potency [1] was “inactive”, the Potency [2] was “inactive” and the outcome [3] was “inactive”. For the same compound, the Potency [4] was “inactive”, the Potency [5] was “inactive” and the Potency [6] was “inactive”. For the same compound, the Potency [7] was “inactive”, the Potency [8] was “inactive” and the outcome [9] was “inactive”.

With C#C[C@]1(O)CC[C@H]2[C@@H]3CCC4=Cc5oncc5C[C@]4(C)[C@H]3CC[C@@]21C the Potency [1] was 54.9 µM (active) and inactive, the outcome [3] was “inactive” and the Potency [5] was “inactive”. For the same compound, the Potency [6] was “inactive”, the Potency [7] was “inactive” and the Potency [10] was 17.2 µM (active) and 16.8 µM (active). For the same compound, the Potency [8] was 54.9 µM (active) and inactive and the outcome [9] was “inactive”.

For CN(C)C(=N)N=C(N)N, the Potency [1] was “inactive”, the Potency [2] was “inactive” and the outcome [3] was “inactive”. The Potency [4] was “inactive”, the Potency [5] was “inactive” and the Potency [6] was “inactive”. The Potency [7] was “inactive”, the Potency [8] was “inactive” and the outcome [9] was “inactive”.

In the case of CC1=CCC(C(C)(C)O)CC1 (configuration not stated), the Potency [1] was “inactive”, the Potency [2] was “inactive” and the outcome [3] was “inactive”. The Potency [4] was “inactive”, the Potency [5] was “inactive” and the Potency [6] was “inactive”. For the same compound, the Potency [7] was “inactive”, the Potency [8] was “inactive” and the outcome [9] was “inactive”.

In the case of S=C(NC1CCCCC1)NC1CCCCC1, the Potency [1] was 24.5 µM (active), the Potency [2] was “inactive” and the outcome [3] was “inactive”. For the same compound, the Potency [4] was “inactive”, the Potency [6] was “inactive” and the Potency [7] was “inactive”. For the same compound, the Potency [10] was 48.6 µM (active) and the Potency [8] was “inactive”.

For O=C(Nc1ccc(Cl)cc1)Nc1ccc(Cl)c(Cl)c1, the Potency [1] was 19.4 µM (active) and 11 µM (active), the outcome [3] was “inactive” and the Potency [4] was “inactive”. The Potency [5] was “inactive”, the Potency [6] was “inactive” and the Potency [7] was 17.1 µM (active). For the same compound, the Potency [10] was 17.2 µM (active) and the Potency [8] was “inactive”.

For OCCO, the Potency [1] was “inactive”, the outcome [3] was “inactive” and the Potency [4] was “inactive”. For the same compound, the Potency [5] was “inactive”, the Potency [6] was “inactive” and the Potency [7] was “inactive”. The Potency [8] was “inactive” and the outcome [9] was “inactive”.

In the case of COc1cc([C@@H]2c3cc4c(cc3[C@H](O)[C@H]3COC(=O)[C@H]23)OCO4)cc(OC)c1OC, the Potency [1] was “inactive”, the Potency [2] was “inactive” and the outcome [3] was “inactive”. For the same compound, the Potency [4] was “inactive”, the Potency [6] was “inactive” and the Potency [7] was “inactive”. The Potency [10] was 0.0306 µM (active) and the Potency [8] was “inactive”.

With CC(C)=CCC/C(C)=C\CO the Potency [1] was “inactive”, the Potency [2] was “inactive” and the Potency [4] was “inactive”. The Potency [5] was “inactive”, the Potency [6] was “inactive” and the Potency [7] was “inactive”. The Potency [10] was “inactive”, the Potency [8] was “inactive” and the outcome [9] was “inactive”.
